Screens: PubChem BioAssay, several laboratories
An excerpt weighted towards active compounds, which were near 3.3% of everything screened.
FAK blocker – inhibitors of human focal adhesion kinase | Q05397 | biochemical FAK kinase activity assay | inhibition, %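 (tested at 7 µM)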 | 0.84% of 97,000 active; in the data active = inhibition above about 19%
ERa SRC1 pot – enhances coactivator binding to human estrogen receptor alpha. 1.3% of 86,000 active. coactivator binding (% of control), % at 25.6 µM. P03372. TR-FRET ERalpha-LBD/SRC-Cy5 coactivator binding, 2 h; 100 = basal binding, no effect; in the data active = activity above about 200%;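 also: binding measured in presence of low estradiol as agonist stimulus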
ERb coact inh – ER-beta (human) coactivator binding inhibition. 1.3% of 86,000 active. inhibition, % at 25.6 µM. TR-FRET ER-beta LBD / SRC1-Cy5 peptide binding; receptor agonist-loaded with 1 µM estradiol;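 active = compounds whose percent inhibition of the receptor-coactivator binding signal exceeds about 50% in the single-dose screen, limit read from the data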
Target sequence (Q92731 whole entry, looked up, the tested form may be a part): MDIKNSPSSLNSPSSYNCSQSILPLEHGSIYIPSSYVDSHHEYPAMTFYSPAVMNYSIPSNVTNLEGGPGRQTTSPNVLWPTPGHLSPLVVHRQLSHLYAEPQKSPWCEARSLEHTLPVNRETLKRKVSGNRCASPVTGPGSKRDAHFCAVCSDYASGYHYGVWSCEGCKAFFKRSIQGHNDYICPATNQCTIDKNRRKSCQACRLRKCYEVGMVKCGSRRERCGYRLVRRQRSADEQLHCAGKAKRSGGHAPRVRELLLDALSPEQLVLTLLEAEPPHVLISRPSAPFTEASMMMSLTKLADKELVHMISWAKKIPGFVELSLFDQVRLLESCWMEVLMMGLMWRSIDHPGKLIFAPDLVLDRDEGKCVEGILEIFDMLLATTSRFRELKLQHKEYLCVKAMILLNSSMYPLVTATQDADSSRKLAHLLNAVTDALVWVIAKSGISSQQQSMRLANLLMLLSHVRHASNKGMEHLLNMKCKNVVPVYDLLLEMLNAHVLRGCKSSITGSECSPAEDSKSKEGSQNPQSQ
ERa SRC1 inh – blocks coactivator binding to human estrogen receptor alpha. AID 629. 1.7% of 86,000 active. TR-FRET ER-alpha LBD / SRC-1 peptide, estradiol-bound. inhibition, % at 25.6 µM. P03372; in the data active = inhibition above about 50%
Smad3 inh – blocks human Smad3 binding to FoxH1 peptide | P84022 | TR-FRET Smad3/Dy647-FoxH1 peptide binding, europium anti-His | inhibition, % at 25 µM | 0.29% of 88,000 active | AID 630;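 active = compounds that reduce the energy-transfer binding signal between the protein and its labelled peptide by more than half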
A number is an active result; . = inactive; / = not tested or not shown; [ ] = remark or other dose.

SMILES	FAK blocker	ERa SRC1 pot	ERb coact inh	ERa SRC1 inh	Smad3 inh
COc1ccc(C(N)CCc2ccc(C)o2)cc1 (stereo not given)	.	.	74.1	95.1[fluorescence artefact?]	.
Nc1ncnc2nc(N3CCN(CCO)CC3)[nH]c12	/	/	/	/	.
O=C(COc1ncnc2ccc(Br)cc12)Nc1ccc(N2CCOCC2)cc1	.	.	.	.	.
Nc1ccccc1S[C@@H](C[N+](=O)[O-])c1ccc2c(c1)OCO2	/	/	/	/	.
CC(C)C(=O)c1cn(CC(=O)NCC2CCCO2)c2ccccc12 (stereo not given)	.	.	.	.	.
CCOC(=O)c1c(C)n(-c2ccc(C)cc2)c2c(C(C(C)=O)C(=O)O)c(Br)c(O)c(O)c12 (stereo not given)	.	/	/	/	/
CCCCc1cc2c(c(NC(=O)CC)n1)c(=O)oc1ccccc12	.	.	.	62[fluorescence artefact?]	.
COc1ccc2c(-c3ccccc3)cc3nnnn3c2c1	.	206	.	.	.
O=c1c2cc(N3CCOCC3)ccc2[nH]c(=S)n1CCCN1CCCCCC1	/	.	.	75[fluorescence artefact?]	.
O=C(O)c1ccc(C(=O)Nc2cccc3ccccc23)c(C(=O)O)c1	/	/	/	/	.
COc1cc(C(=O)Nc2cc(-c3nc4cc(C)ccc4o3)ccc2C)cc(OC)c1OC	.	.	60[fluorescence artefact?]	74[fluorescence artefact?]	.
Cc1nc2ccc(Cl)cc2nc(C)/c1=N\O	.	.	.	.	.
O=c1[nH]c(=O)n(Cc2ccco2)c2c1C(C(F)(F)F)(C(F)(F)F)N=C(CCc1ccccc1)N2	.	.	.	60[fluorescence artefact?]	.
O=C(O)c1cc(N=Nc2ccc([N+](=O)[O-])cc2)ccc1O	/	/	/	/	.
Cc1nc(-c2ccc(O)c(O)c2)cs1	.	.	59	.	.
Cc1csc(N/N=C/c2ccc(O)c([N+](=O)[O-])c2)n1	.	.	99[fluorescence artefact?]	99[fluorescence artefact?]	.
OCCN1CCN(C(c2cccs2)c2ccc3cccnc3c2O)CC1 (stereo not given)	.	.	64[fluorescence artefact?]	69[fluorescence artefact?]	.
COc1cc(NC(=O)c2cccs2)c(C(=O)OCC(=O)NCc2ccccc2)cc1OC	.	269	.	.	.
O=C(c1cc2sccc2n1Cc1ccccc1)N1CCc2ccccc21	.	509	.	.	.
Cc1ccc(NS(=O)(=O)c2ccc(OCC(=O)Nc3cccc([N+](=O)[O-])c3)c(C)c2)cc1	.	/	/	/	/
COc1ccc2c(C)nc(Nc3nc(C)cc(C)n3)nc2c1	.	242.5	.	.	.
Cc1ccc(-c2cc(C(=O)Nc3nn[nH]n3)c3ccccc3n2)cc1	.	/	/	/	/
CC(=O)C1=C(C)NC(SCC(=O)c2ccc(F)cc2)=C(C#N)C1c1ccco1 (stereo not given)	.	.	.	.	.
CCN1CCc2nc(NC(=O)CC(c3ccccc3)c3ccccc3)sc2C1	.	282[fluorescence artefact?]	.	.	.
COc1cccc(-n2nc(-c3ccnn3-c3ccc(F)cc3)c(=O)n(C)c2=O)c1	.	.	74	.	.
SMILES	FAK blocker	ERa SRC1 pot	ERb coact inh	ERa SRC1 inh	Smad3 inh
O=C(CSc1nnc(-c2ccco2)n1-c1ccccc1)N1CCN(C(=O)c2ccco2)CC1	.	521[fluorescence artefact?]	.	.	.
O=C(NC1CCSC1=O)c1ccccc1 (stereo not given)	.	.	.	.	.
Cc1ccc2nc(-c3ccc(NC(=O)c4ccc(N)cc4)c(S(=O)(=O)O)c3)sc2c1	/	/	/	/	.
OCc1ccncc1.OCc1ccncc1.[Cl][Pt]([Cl])([Cl])[Cl]	/	/	/	/	.
Cn1nc(C(=O)NC2CCCCC2)c2ccccc2c1=O	.	.	.	.	.
Cc1ccc2[nH]c(=S)cc(C)c2c1	.	.	60[fluorescence artefact?]	.	.
COc1cc(-c2c(C#N)c(N)nc3c2c(C)nn3-c2ccc(C)c(C)c2)cc(OC)c1OC	/	459[fluorescence artefact?]	54[fluorescence artefact?]	.	.
CCN(CC(=O)NC1CCCC1)S(=O)(=O)c1ccc(C)cc1	.	.	.	95[fluorescence artefact?]	.
CCN1CCN(C(=O)c2cc3c(=O)oc4ccc(C)cc4c3s2)CC1	/	.	.	.	.
CN(C)S(=O)(=O)N1CCN(CC(O)COc2ccc3cc(Br)ccc3c2)CC1 (stereo not given)	.	.	.	.	.
COc1ccc(C(=O)CSc2nnc(-c3ccccn3)n2Cc2ccco2)cc1	.	271[fluorescence artefact?]	.	.	.
COc1cc2[nH]c(=O)n(CCCCCC(=O)NCCc3c[nH]c4ccccc34)c(=O)c2cc1OC	.	.	.	.	.
Cc1ccc(NC2=CC(=O)C(=O)c3ccccc32)cc1	26	.	.	.	.
CCOC(=O)c1ccc(NC(=O)COc2cc(=O)n(CC)c3ccccc23)cc1	.	890[fluorescence artefact?]	.	.	.
CC(C)c1nc(SCC(=O)Nc2ccc(N3CCOCC3)cc2)c2ccccc2n1	34	.	.	.	.
O=C(NC1CCSC1=O)c1cccc(C(=O)NC2CCSC2=O)c1 (stereo not given)	.	207.7	.	.	.
Cn1nc(CC(=O)NC2CCCCCCCCCCC2)c2ccccc2c1=O	.	.	55[fluorescence artefact?]	91[fluorescence artefact?]	.
Cc1ccc(N2C(=O)[C@@H]3[C@H](C2=O)C2c4ccccc4C=CN2[C@@H]3C(=O)c2ccco2)c(C)c1 (stereo not given in full)	.	/	/	/	/
COc1ccc(Cl)cc1-c1nc(-c2ccc(Br)o2)no1	.	277[fluorescence artefact?]	.	59[fluorescence artefact?]	.
COc1ccc(-c2cc3nnc(-c4ccccc4)nc3s2)cc1	.	.	66[fluorescence artefact?]	63[fluorescence artefact?]	.
Cc1c(C(=O)O)nc(/C=C/C(=O)O)[nH]c1=O	/	/	/	/	.
CC(C)Cn1c(SCc2nnc(-c3cccs3)o2)nc(O)cc1=O	/	.	.	.	.
Cc1ccsc1/C=N/NC(=O)c1sccc1C	.	/	/	/	/
CCn1c(CSc2nnc3ccccn23)nc2cc(C(=O)O)ccc21	.	.	.	.	.
Cc1cc(N2CCN(C(=O)c3ccco3)CC2)n2nc(C)c(-c3ccc(Cl)cc3)c2n1	/	282	55[fluorescence artefact?]	55[fluorescence artefact?]	.
SMILES	FAK blocker	ERa SRC1 pot	ERb coact inh	ERa SRC1 inh	Smad3 inh
Cc1cc(C)c(S(=O)(=O)/N=C2\C=CC(=O)C(Cl)=C2)c(C)c1	.	.	61	70	.
c1ccc(-c2cc(-c3nn4c(-c5ccco5)nnc4s3)c3ccccc3n2)cc1	.	.	54[fluorescence artefact?]	70[fluorescence artefact?]	.
Cc1ccc(N(CC(=O)NCc2ccc(F)cc2)S(=O)(=O)c2cccs2)cc1	.	.	.	.	.
CCN1C2=C(C(=O)CCC2)C(c2ccc(O)c(Br)c2)C2=C1CCCC2=O	.	.	60	56[fluorescence artefact?]	.
Cc1ccccc1-c1nc(-c2ccc(NC(=O)c3ccc(Br)o3)cc2)no1	.	265	.	.	.
COC(=O)c1cc(NC(=O)Cn2c(=O)cnc3ccccc32)cc(C(=O)OC)c1	.	.	.	55.1	.
COc1ccc(OCC(=O)N2CCN(C(=O)c3ccccc3)CC2)cc1	.	492[fluorescence artefact?]	.	.	.
Nc1ccn([C@H]2O[C@H](CO)[C@@H]3[O][Sn]([c]4ccccc4)([c]4ccccc4)[O][C@@H]32)c(=O)n1	/	/	/	/	.
Cc1cc(Cl)ccc1Nc1sc(C(=O)c2cc3cc(Cl)ccc3o2)c(N)c1C#N	/	/	/	/	.
O=C(Nc1ccc2c(c1)OCO2)C1Cc2ccccc2CN1S(=O)(=O)c1cccs1 (stereo not given)	.	.	.	79[fluorescence artefact?]	.
CN(C)c1ccc(NC(=O)c2cc3c(=O)n4ccccc4nc3n2C)cc1	.	.	93[fluorescence artefact?]	100[fluorescence artefact?]	.
Cc1ccc2oc(-c3cccc(NC(=O)c4cc(-n5cnnc5)ccc4Cl)c3)nc2c1	.	245	.	.	.
O=C(O)/C(=C\c1ccc(O)cc1)c1cccc2ccccc12	/	/	/	/	.
